Screening results: PubChem BioAssay, National Center for Advancing Translational Sciences (NCATS)
Compounds with a hit are over-represented: about 10% of the library has one in this group of screens.
G9a block: qHTS Assay for Inhibitors of Histone Lysine Methyltransferase G9a. hit rate 8.8% among 350,000. G9a H3K9 monomethylation, AlphaScreen, 2 h. Potency, µM (highest dose often 102 µM), without a hit: at the top dose activity, negative = inhibition, most hits filed as inhibitors. Histone-lysine N-methyltransferase EHMT2 (Homo sapiens), Q96KQ7; further: on the % scale 0 is the no-effect control and ±100 the full control effect; nearly all actives have a fitted effect of over 75% in size
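Readings reflect AlphaScreen signal from monomethyl-H3K9 antibody detection. HMT at 20 nM; substrate b-H3K9 500 nM; cofactor SAM 20 uM; 2 h RT reaction; compounds tested as titrations in qHTS with 15 min preincubation.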
GLS inh: qHTS for Inhibitors of Glutaminase (GLS). Glutaminase kidney isoform, mitochondrial (Homo sapiens), O94925. GLS enzymatic activity, qHTS titration. Potency, µM (highest dose often 45.5 µM), without a hit: top-dose activity change, negative = inhibition, actives largely listed as inhibitors. hit rate 0.21% among 410,000. AID 624170, 2012; further: on the % scale 0 is the no-effect control and ±100 the full control effect
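Human kidney-isoform GLS in 45 mM KH2PO4 pH 8.2, 0.02% Tween-20, with compound, started with 1mM L-Glutamine (added stock). Glutamate oxidase/HRP/Amplex red coupled fluorescence read at start and after 30 min at RT.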
HP1b binding inh: HTS for Inhibitors of HP1-beta Chromodomain Interactions with Methylated Histone Tails; Chromobox protein homolog 1 (Homo sapiens), P83916; AlphaScreen HP1-beta / biotin-H3K9me3 peptide binding; Potency, µM (series often up to 114 µM), for the others: at the highest dose activity change, negative = inhibition, most hits filed as inhibitors; hit rate 0.56% among 390,000; further: nearly all actives have a fitted effect of over 70% in size
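HP1-beta protein (50 nM final) preincubated 30 min at room temperature with biotinylated H3(1-18)K9me3 peptide (50 nM) in PBS pH 7.4, 0.01% Tween-20, then compound added for 30 min. AlphaScreen streptavidin donor/nickel chelate acceptor beads (10 ug/mL final), 30 min dark, luminescence read.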
JMJD2A Tudor: qHTS Assay for Inhibitors of JMJD2A-Tudor Domain; AlphaScreen JMJD2A-Tudor / H3K4me3 peptide binding; Potency, µM (highest dose often 114 µM), for the others: at the top dose activity change, negative = inhibition, most hits filed as inhibitors; hit rate 4.4% among 390,000; AID 504339, 2011; further: on the % scale 0 is the no-effect control and ±100 the full control effect; nearly all actives have a fitted effect of over 50% in size
BAZ2B inh: qHTS Assay for Inhibitors of BAZ2B; AlphaScreen BAZ2B-H3K14Ac peptide displacement; Potency, µM (titrated, usually from 114 µM), without a hit: at the highest dose activity change, negative = inhibition, hits mostly inhibitors; hit rate 4.4% among 360,000; further: on the % scale 0 is the no-effect control and ±100 the full control effect; nearly all actives have a fitted effect of over 60% in size
Target sequence (Q9UIF8 whole entry, looked up): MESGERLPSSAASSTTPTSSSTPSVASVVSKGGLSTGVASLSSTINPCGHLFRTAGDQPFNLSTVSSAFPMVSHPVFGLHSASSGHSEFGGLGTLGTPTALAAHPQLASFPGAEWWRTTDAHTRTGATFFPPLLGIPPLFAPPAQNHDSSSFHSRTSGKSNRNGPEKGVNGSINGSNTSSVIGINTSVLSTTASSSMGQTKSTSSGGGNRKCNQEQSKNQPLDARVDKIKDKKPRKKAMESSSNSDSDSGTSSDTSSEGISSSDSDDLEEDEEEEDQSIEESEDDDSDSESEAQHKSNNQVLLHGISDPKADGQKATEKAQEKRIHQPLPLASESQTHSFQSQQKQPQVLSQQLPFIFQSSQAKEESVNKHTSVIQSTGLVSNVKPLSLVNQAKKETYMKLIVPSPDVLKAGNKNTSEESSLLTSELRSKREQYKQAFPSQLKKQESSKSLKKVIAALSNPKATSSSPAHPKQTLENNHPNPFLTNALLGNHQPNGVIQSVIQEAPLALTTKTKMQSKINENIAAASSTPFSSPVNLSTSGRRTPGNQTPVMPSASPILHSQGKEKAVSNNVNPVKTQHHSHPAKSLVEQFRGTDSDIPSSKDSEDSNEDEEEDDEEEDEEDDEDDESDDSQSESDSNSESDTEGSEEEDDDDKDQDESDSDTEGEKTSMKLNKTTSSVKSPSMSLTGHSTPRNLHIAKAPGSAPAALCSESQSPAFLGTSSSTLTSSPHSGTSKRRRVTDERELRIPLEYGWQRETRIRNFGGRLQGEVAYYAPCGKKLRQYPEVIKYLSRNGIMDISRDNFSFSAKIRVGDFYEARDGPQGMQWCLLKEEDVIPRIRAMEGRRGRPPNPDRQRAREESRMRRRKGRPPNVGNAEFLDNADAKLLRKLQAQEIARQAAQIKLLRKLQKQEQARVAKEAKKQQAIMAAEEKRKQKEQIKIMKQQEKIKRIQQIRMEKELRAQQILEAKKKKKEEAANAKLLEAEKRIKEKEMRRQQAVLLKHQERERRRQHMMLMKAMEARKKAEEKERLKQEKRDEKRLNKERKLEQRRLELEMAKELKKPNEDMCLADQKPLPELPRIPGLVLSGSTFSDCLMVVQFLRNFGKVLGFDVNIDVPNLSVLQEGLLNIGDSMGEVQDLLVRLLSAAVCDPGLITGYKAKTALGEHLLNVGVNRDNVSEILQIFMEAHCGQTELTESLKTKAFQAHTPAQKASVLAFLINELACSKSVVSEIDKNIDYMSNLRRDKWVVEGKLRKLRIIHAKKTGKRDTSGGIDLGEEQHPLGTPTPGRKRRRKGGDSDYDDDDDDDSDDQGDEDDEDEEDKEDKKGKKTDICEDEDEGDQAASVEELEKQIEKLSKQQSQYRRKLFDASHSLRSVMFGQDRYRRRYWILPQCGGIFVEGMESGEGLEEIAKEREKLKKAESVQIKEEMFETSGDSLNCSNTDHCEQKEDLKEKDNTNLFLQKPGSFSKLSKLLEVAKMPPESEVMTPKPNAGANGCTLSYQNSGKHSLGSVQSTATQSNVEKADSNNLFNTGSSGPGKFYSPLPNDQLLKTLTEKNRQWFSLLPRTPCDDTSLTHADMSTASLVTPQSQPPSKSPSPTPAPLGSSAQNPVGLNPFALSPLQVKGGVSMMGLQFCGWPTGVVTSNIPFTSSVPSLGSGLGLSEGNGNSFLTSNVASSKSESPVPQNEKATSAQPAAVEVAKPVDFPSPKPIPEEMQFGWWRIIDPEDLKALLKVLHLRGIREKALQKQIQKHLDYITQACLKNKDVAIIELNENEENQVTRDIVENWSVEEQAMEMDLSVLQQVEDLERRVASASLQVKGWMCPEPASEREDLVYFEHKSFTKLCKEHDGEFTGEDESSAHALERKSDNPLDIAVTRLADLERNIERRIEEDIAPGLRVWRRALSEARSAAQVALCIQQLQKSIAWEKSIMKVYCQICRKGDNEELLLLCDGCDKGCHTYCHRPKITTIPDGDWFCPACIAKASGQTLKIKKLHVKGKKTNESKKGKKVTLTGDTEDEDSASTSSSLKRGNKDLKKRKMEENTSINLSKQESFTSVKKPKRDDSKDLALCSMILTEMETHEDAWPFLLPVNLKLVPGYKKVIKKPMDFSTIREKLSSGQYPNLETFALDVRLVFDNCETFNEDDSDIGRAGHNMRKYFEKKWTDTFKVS
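BAZ2B 50 nM plus b-H3(5-23)K14Ac 50 nM, PBS pH 7.4/0.01% Tween-20, 30 min RT; compound added (max 110 uM), 30 min RT; streptavidin donor/Ni-chelate acceptor beads 10 ug/mL final, 20 min dark; AlphaScreen read.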
Starred values were filed as active, the others as inactive; ? = inconclusive; / = no result shown; [ ] = another dose, or the depositor's remark. The call rests on the fitted dose curve; in most records, active means well fitted curve in the direction sought with a large enough effect; inconclusive means small, poorly fitted or top-dose-only effect, or another doubt; inactive means no such curve, though single readings can be large; an effect the other way counts as inactive or inconclusive. Potency means the concentration at half of the fitted maximal effect.

SMILES	G9a block	GLS inh	HP1b binding inh	JMJD2A Tudor	BAZ2B inh
COc1cccc(CN(C(=O)c2cccs2)C2CCS(=O)(=O)C2)c1 (stereo unspecified)	20%	-2%	10%	56µM*	-14%
O=C(COc1ccc(S(=O)(=O)NC2CCCCC2)cc1)Nc1ccc(C(F)(F)F)cc1	1%[59 µM]	13%	32%	-11%	2%
COc1ccc(C=NNc2nc3ccccc3s2)cc1	/	-12%	-22%	-24%	/
COc1cc(/C=C2\SC(=S)N(NC(=O)c3ccncc3)C2=O)ccc1O	45µM*	11%	-27%	-9%	?
COc1ccc(NC(=O)C2CCCN2S(=O)(=O)c2ccc3c(c2)CCCC(=O)N3)cc1Cl (stereo unspecified)	1%[59 µM]	2%	1%	-14%	1%
Oc1ccc(Cl)c2cccnc12	24%[59 µM]	10%	9%	18µM*	/
Cc1cccc(NC(=O)C(=O)NCC(c2ccc3c(c2)OCO3)N2CCOCC2)c1C (stereo unspecified)	-23%[59 µM]	-1%	13%[57 µM]	-15%	-9%
Cc1cccc(Nc2sc(C(=O)c3ccc(Cl)cc3)c(N)c2C(N)=O)c1	1%[59 µM]	0%	8%	-20%	?
C/C(=N\NC(=O)c1ccc(N(C)C)cc1)c1cccnc1	25µM*	10%	39%	-18%	?
CC1CCN(S(=O)(=O)c2cccc3cccnc23)CC1	13%	-15%	13%	-11%	9%
CCOc1ccc(NC(=S)NCc2ccc3c(c2)OCO3)cc1	10µM*	0%	23%	-27%	?
O=c1[nH]cc(-c2ccccc2)c(=O)[nH]1	-1%	2%	35%	-4%	-6%
CCOC(=O)CSc1nc2ccc(NC(=O)COc3ccccc3C)cc2s1	-5%[59 µM]	-9%	58%	-2%	-1%
Cc1[nH]c2ccccc2c1CCN(Cc1cccnc1)C(=S)Nc1cccc(F)c1	50µM*	23%	-8%	?	/
COc1ccc(-n2c(=O)c3ccc(C(=O)NCc4ccc(C)cc4)cc3n(CC(=O)Nc3cccc(F)c3)c2=O)cc1	2%[59 µM]	1%	28%	2%	/
COCCNC(=O)NC1(C(F)(F)F)Oc2ccc(Cl)cc2O1 (stereo unspecified)	40µM*	6%	-23%	-10%[57.1 µM]	7%
O=C(CSC1=Nc2ccccc2N=C(c2ccc(F)cc2)C1)NCc1ccccc1	11%[59 µM]	7%	11%[57 µM]	-13%	-5%
CC1=C(C(=O)OCc2ccccc2)C(c2ccccc2)NC(=O)N1CCCCCC(=O)O (stereo unspecified)	79µM*	3%	44%	-26%	-10%
O=C(Nc1ccccc1OCc1cc(=O)n2ccccc2n1)Nc1ccccc1C(F)(F)F	-12%[59 µM]	-5%	24%[57 µM]	-11%	7%
O=C(COC(=O)CNS(=O)(=O)/C=C/c1ccccc1)Nc1cccc2ccccc12	50µM*	16%	26%	1%	-22%
CCC(=O)c1ccc(OCC(=O)N2CCCC2)c(OC)c1	/	0%	34%	15%	50µM*
COc1cc(OC)cc(C(=O)N2CCN(C3CCCCC3)CC2)c1	/	2%	?	22µM*	?
O=C(CN1Cc2ccccc2C1=O)Nc1cc(F)ccc1F	-10%[59 µM]	-11%	35%	-14%	0%
CCN(CC)c1ccc(SS(=O)(=O)O)cc1	5µM*	36%	-22%	56µM*	?
CCc1nc2ccc(C(=O)NCCCN3CCCC3=O)cn2c1N(C)C(=O)c1cccc(OC)c1	/	2%	/	/	/
SMILES	G9a block	GLS inh	HP1b binding inh	JMJD2A Tudor	BAZ2B inh
O=C(CN1C(=O)COc2ccccc2C1=O)c1ccc2c(c1)OCCO2	2%	6%	34%	2%	3%
CN(C)c1ccc(C(=O)OCC(=O)NC2CCCCCC2)cc1	-4%	2%	13%	-18%	/
CCOc1ccc(NCC2CCOC(C)(C)C2)cc1 (stereo unspecified)	7.1µM*	35%	-6%	-36%	?
Fc1cccc(CNc2ncnc3ccc(-c4ccccc4Cl)cc23)c1	13%[12.7 µM]	/	/	/	-2%
CCOCCCNCC(=O)N1CCN(S(=O)(=O)c2ccc(C)cc2)CC1	4.5µM*	-19%	-38%	4µM*	79µM*
CSc1ccc(-c2nnc(NC(=O)c3ccc4c(c3)OCCO4)o2)cc1	52%[59 µM]	-14%	14%[57 µM]	-19%	-7%
COCCNC(=O)C1CCCN(Cc2ccc(-c3ccccc3)cc2)CC1 (stereo unspecified)	/	12%	/	/	/
Cc1nc(Nc2c(Cl)cccc2Cl)sc1C(=O)Nc1ccccc1	50µM*	2%	25%	-8%	?
CCCc1cc(=O)oc2cc(C)cc(OC(C)C(=O)NCCCN3CCOCC3)c12 (stereo unspecified)	-1%[59 µM]	5%	29%	-13%	-31%
Oc1cccc(-c2nc(-c3cccs3)c(-c3cccs3)[nH]2)c1	?	9%	-2%	?	40µM*
O=C(CCC(=O)Nc1ccc(F)cc1)N/N=C/c1ccncc1	6%	-4%	4%	3.5µM*	/
COc1cc(OC)cc(C(=O)NCC(=O)N2CC=C(c3ccccc3)CC2)c1	50µM*	2%	17%	-16%	-16%
Cc1ccc(-c2nc(S(=O)(=O)c3ccc(Cl)cc3)c(N3CCCCC3)o2)cc1	2.8µM*	-7%	?	-34%	?
Cc1nnc(-c2ccc(N3CCCCCC3)c([N+](=O)[O-])c2)o1	45µM*	-15%	-12%	?	?
COCCNc1nc(Nc2ccc(Cl)cc2F)c2sccc2n1	/	7%	/	/	/
N#C/C(C(N)=O)=C1/SC=C(c2ccccc2)N1c1ccccc1	?	-10%	15%	-6%	-10%
COc1ccc(-c2ccc(CCC(=O)O)n2-c2cc(Cl)ccc2O)cc1	?	18%	-3%	-34%	?
Fc1ccccc1CSc1ccc(-c2ccco2)nn1	40µM*	0%	6%	10%	-6%
O=C(c1ccco1)N1CCN(Cc2nc3cc(Cl)ccc3c(=O)[nH]2)CC1	6%	-2%	30%	14µM*	-2%
CC(c1ccc(F)cc1)n1cc(C(=O)NCCN(C)C)nn1 (stereo unspecified)	45µM*	0%	55%	4%	-36%
CCn1nc(C)cc1C(=O)N1CCCC(Nc2ccc(C(C)C)cc2)C1 (stereo unspecified)	50µM*	0%	-5%	-35%	?
Nc1nc(Nc2ccccc2)sc1C(=O)c1ccccc1	45µM*	?	?	?	40µM*
COc1ccc(OC)c2c1C(=O)c1ccccc1C2=O	-3%[59 µM]	-13%	12%	-12%	-1%
